The results in this text go back to PubChem BioAssay AID434927 (Sanford-Burnham Center for Chemical Genomics, 2010).

Activity calls are given as the source filed them.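 How the source made its calls: active means inhibition above about 23% in any of six single-dose repeats (limit read from the data); inactive means the rest.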

Sequence of Intestinal-type alkaline phosphatase (Homo sapiens) (P09923 whole entry, looked up): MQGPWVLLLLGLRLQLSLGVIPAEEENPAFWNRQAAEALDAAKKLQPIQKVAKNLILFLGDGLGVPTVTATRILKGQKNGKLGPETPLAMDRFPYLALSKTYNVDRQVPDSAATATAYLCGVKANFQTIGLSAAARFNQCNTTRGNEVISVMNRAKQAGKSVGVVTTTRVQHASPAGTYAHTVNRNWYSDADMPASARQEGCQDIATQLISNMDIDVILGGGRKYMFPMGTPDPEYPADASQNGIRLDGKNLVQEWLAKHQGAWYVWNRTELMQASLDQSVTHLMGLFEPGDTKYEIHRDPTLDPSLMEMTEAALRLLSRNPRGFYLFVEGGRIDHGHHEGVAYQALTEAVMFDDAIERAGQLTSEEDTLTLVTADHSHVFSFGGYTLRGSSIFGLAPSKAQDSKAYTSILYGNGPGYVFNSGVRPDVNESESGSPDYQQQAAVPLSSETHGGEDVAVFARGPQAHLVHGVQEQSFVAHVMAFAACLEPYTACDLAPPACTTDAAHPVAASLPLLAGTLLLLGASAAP

The assay has as its target Intestinal-type alkaline phosphatase (Homo sapiens) (UniProt P09923). As to the kind of experiment: human IAP inhibitors, confirmation, biochemical, luminescence, single concentration, uHTS hits (AID 434927).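 Further: plate controls were DMSO wells with enzyme for no effect and wells lacking enzyme for full effect.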 As to conditions: purified human IAP, CDP-Star luminescence, 30 min; at 8.3 µM; active compounds read high.
The term inhibition denotes the drop in the measured response relative to a control, in per cent. With `Cc1cc(C(=O)NC2CC(C)(C)Cc3c2cnn3-c2ccccc2)n[nH]1` (stereo unspecified), the inhibition was 62.1% (active).

Consider `NC(CO)C(=O)NNCc1ccc(O)c(O)c1O` (stereo unspecified), for which the inhibition was -60.9% (inactive). For `c1ccc(CSCCc2ccncc2)cc1`, the inhibition is -33.2% (inactive). In the case of `O=C(Cc1ccc(Cl)c(Cl)c1)NNC(=S)NCC1CCCO1` (stereo unspecified), the inhibition is -97.6% (inactive). To `CCCOCC(O)CC(CC)C(=O)NNC(=S)Nc1ccccc1` (stereo unspecified) belongs -138% (inactive); to `CC(=O)Nc1cccc(C(=O)NNC(=O)c2n[nH]c(=O)c3ccccc23)c1`, -125% (inactive); to `Cc1cccc(SCc2noc(C(=O)NCC3CCCO3)c2C(=O)O)c1` (stereo unspecified), -213% (inactive).

As to `CC(NC(=S)NC1CCC(C(C)(C)C)CC1)c1ccccc1` (stereo unspecified), the inhibition is -111% (inactive). Regarding `Cc1ccc(-n2ncc3c(NNC(=O)c4ccco4)ncnc32)cc1C`, the inhibition is 41.4% (active). To `CC(/C=N/NC(=O)CCn1nnc2ccccc21)=C\c1ccccc1` belongs -88.8% (inactive); to `O=c1c2cc(O)c(O)cc2oc2cc(O)c(C3OC(CO)C(O)C(O)C3O)c(O)c12` (stereo unspecified), -148% (inactive). For `CC1C(=O)NN=C1C(=O)N/N=C\c1ccc(O)cc1O` (stereo unspecified) the value was -78.7% (inactive). To `CCC(NC(=S)NC1CCCCC1)c1ccc(C(C)C)cc1` (stereo unspecified) belongs -24.1% (inactive). For the compound `Cc1cc(C)cc(CC(Cc2nc3ccccc3[nH]2)c2nc3ccccc3[nH]2)c1` (stereo unspecified), the inhibition is -323% (inactive).

Turning to `C/C(=N/NC(=O)c1ccc(Cn2cccn2)o1)c1cccc(NC(=O)c2ccncc2)c1`, the inhibition is -101% (inactive).

For the compound `CCOc1ccccc1CN1CCC(n2nccc2NC(=O)CCc2ccccc2)CC1`, the inhibition is 26.6% (active).
